{"source": "PubChem BioAssay AID1259313", "about": "(Sanford-Burnham Center for Chemical Genomics, 2017)", "note": "About 8,500 (2.5%) of roughly 340,000 compounds were called active. This is one part of a sample in which actives are shown more often than they occur. Unmarked numbers belong to inactive results.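 The calls were made as follows: active = melting temperature shift of at least 10% of the positive control shift, at one fixed dose; inactive = the rest.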", "data": [{"system": "Glutamate receptor ionotropic, NMDA 3A (GRIN3A) ligand-binding domain", "assay": "NR3A LBD thermal stabilization by compounds – biophysical, differential scanning fluorimetry, uHTS, primary screen (AID 1259313)", "settings": "at 25 µM, stronger effect = higher value, 0% = protein alone, 100% = glycine-bound protein", "values": [{"smiles": "CCOC(=O)c1nc(N)sc1C(=O)OCC", "Tm shift relative to glycine control": "17.7% (active)"}, {"smiles": "CC(=O)c1cccc(NC(=S)N2CCCC2)c1", "Tm shift relative to glycine control": "2.43%"}, {"smiles": "COC(=O)Cn1c(=NC(=O)c2cc(OC)c(OC)c(OC)c2)sc2cc(OC)ccc21", "Tm shift relative to glycine control": "4.34%"}, {"smiles": "Oc1cccc2ccc(/C=C/c3ccc(Br)s3)nc12", "Tm shift relative to glycine control": "27.9% (active)"}, {"smiles": "Cc1ccc2cccc(OCCCOc3ccccc3CO)c2n1", "Tm shift relative to glycine control": "-1.42%"}, {"smiles": "CCOc1ccc2nc(NC(=O)CSc3nc4c(c(=O)n(C)c(=O)n4C)n3CC)sc2c1", "Tm shift relative to glycine control": "1.39%"}, {"smiles": "Cc1ccc(C(=O)N/C(=C/c2cccs2)C(=O)N2CCCCC2)cc1", "Tm shift relative to glycine control": "-1.69%"}, {"smiles": "O=C(NNc1ccccc1Cl)C(O)(c1cccc(C(F)(F)F)c1)c1cccc(C(F)(F)F)c1", "Tm shift relative to glycine control": "27.5% (active)"}, {"smiles": "COC(CNC(=O)Cn1ncc2ccsc2c1=O)OC", "Tm shift relative to glycine control": "-0.44%"}, {"smiles": "CCCOc1ccc(/C=N/NC(=O)C2CC2)c(OCCC)c1", "Tm shift relative to glycine control": "0.85%"}, {"smiles": "Cc1ccccc1NC(=O)c1cc(S(=O)(=O)Nc2cccc(C(=O)O)c2)ccc1Cl", "Tm shift relative to glycine control": "0%"}, {"smiles": "CC(C)c1nnc(NC(=O)C2CC(=O)N(CCc3ccc(F)cc3)C2)s1", "note": "(stereo unspecified)", "Tm shift relative to glycine control": "-0.27%"}, {"smiles": "O=S(=O)(c1ccc(F)cc1)N1CCN(C(=S)NC2CCCC2)CC1", "Tm shift relative to glycine control": "1.46%"}, {"smiles": "C/C(CC(=O)NC(C)(C)C)=N\\NC(=O)c1ccco1", "Tm shift relative to glycine control": "-2.4%"}, {"smiles": "COc1ccc(NC(=O)CN2C(=O)CSc3ccc(S(=O)(=O)N4CCC(C)CC4)cc32)cc1", "Tm shift relative to glycine control": "-2.6%"}, {"smiles": "CC1=NCCN1S(=O)(=O)c1cccc([N+](=O)[O-])c1", "Tm shift relative to glycine control": "0.43%"}, {"smiles": "Cc1ccccc1Nc1scc(-c2ccc(Br)cc2)[n+]1-c1ccccc1C", "Tm shift relative to glycine control": "0.51%"}, {"smiles": "COc1ccc(CCn2nnnc2C(c2ccccc2)N2CCN(C)CC2)cc1OC", "note": "(stereo unspecified)", "Tm shift relative to glycine control": "10.2% (active)"}, {"smiles": "CCC(C(=O)OCC(=O)Nc1ccccc1-c1ccccc1)c1ccccc1", "note": "(stereo unspecified)", "Tm shift relative to glycine control": "-2.7%"}, {"smiles": "NC(=O)C(Cc1ccccc1)NC(=O)C12CC3CC(CC(C3)C1)C2", "note": "(stereo unspecified)", "Tm shift relative to glycine control": "1.38%"}, {"smiles": "NS(=O)(=O)c1ccc(CCNC(=O)CCCn2c(SCC(=O)N3CCCC3)nc3ccsc3c2=O)cc1", "Tm shift relative to glycine control": "-0.96%"}, {"smiles": "Nc1cc2c(cc1Br)-c1ccc(F)cc1C2=O", "Tm shift relative to glycine control": "-2.14%"}, {"smiles": "Cc1ccc(NC(=O)CN2CCC3(O)CCCCC3C2c2ccc3c(c2)OCO3)c(C)c1", "note": "(stereo unspecified)", "Tm shift relative to glycine control": "1.39%"}, {"smiles": "CN(c1ccccc1)S(=O)(=O)c1cc(C(=O)Nc2nc3ccccc3[nH]2)ccc1Cl", "Tm shift relative to glycine control": "-0.62%"}, {"smiles": "O=C(Nc1ccc(Cl)cc1)Nc1ccc(C(=O)N2CCOCC2)cc1", "Tm shift relative to glycine control": "2.25%"}, {"smiles": "Cc1cc(C)cc(NC(=O)C(OC(=O)c2ccc(O)cc2)c2ccccc2)c1", "note": "(stereo unspecified)", "Tm shift relative to glycine control": "10.5% (active)"}, {"smiles": "CCOn1c(SC(C)C)nc2ccccc2c1=O", "Tm shift relative to glycine control": "-0.18%"}, {"smiles": "N#CCOc1ccc(C2=NO[C@@H]3[C@@H]4C[C@@H]([C@H]5C(=O)N(c6ccc7c(c6)OCO7)C(=O)[C@@H]45)[C@H]23)cc1", "Tm shift relative to glycine control": "-1.3%"}, {"smiles": "CCO[C@@H]1OC(C(N)=O)=C[C@H](c2ccc(Br)cc2)[C@H]1CCCO", "Tm shift relative to glycine control": "2.58%"}, {"smiles": "COc1cc(/C=C/CNC[C@H]2O[C@@H](n3cnc(C(N)=O)n3)[C@H](O)[C@@H]2O)ccc1O", "Tm shift relative to glycine control": "-1.5%"}, {"smiles": "CC(NC(=O)c1ccccc1SCC(=O)N1CCCC1)c1ccccc1", "note": "(stereo unspecified)", "Tm shift relative to glycine control": "1.13%"}, {"smiles": "COc1cccc(NC(=O)COC(=O)/C=C/c2ccco2)c1", "Tm shift relative to glycine control": "-0.92%"}, {"smiles": "Cc1ccc(N(CC(=O)Nc2cc(C)cc(C)c2)S(=O)(=O)c2cccc3nonc23)cc1", "Tm shift relative to glycine control": "-1.49%"}, {"smiles": "Nc1nonc1-n1nnc(C(=O)N/N=C/c2c[nH]c3ccccc23)c1-c1ccccc1", "Tm shift relative to glycine control": "31.6% (active)"}, {"smiles": "CNC(=O)c1nnn(-c2ccccc2)c1C(=O)NC", "Tm shift relative to glycine control": "4.23%"}, {"smiles": "CCOC(=O)C1=CN(Cc2ccc(Br)cc2)S(=O)(=O)N(C)C1C", "note": "(stereo unspecified)", "Tm shift relative to glycine control": "16.8% (active)"}, {"smiles": "COC(=O)C(NS(=O)(=O)c1ccc(F)cc1)c1ccccc1", "note": "(stereo unspecified)", "Tm shift relative to glycine control": "0%"}, {"smiles": "CCc1ccccc1NC(=O)c1cc(-c2ccc3c(c2)OCO3)on1", "Tm shift relative to glycine control": "0.47%"}, {"smiles": "CC(C)(C)c1ccc(/C=C2\\SC(=O)N=C2N)cc1", "Tm shift relative to glycine control": "-1.96%"}, {"smiles": "COc1ccc(/C=C2/C(=O)N(c3ccccc3)N=C2C)c(OC)c1", "Tm shift relative to glycine control": "-4.6%"}, {"smiles": "O=C(CN1CCN(S(=O)(=O)c2ccc(Br)cc2)CC1)Nc1ccccc1C(=O)c1ccccc1", "Tm shift relative to glycine control": "-0.96%"}, {"smiles": "O=C(COC(=O)c1cc(=O)[nH]c2ccccc12)Nc1nc(-c2cccc(Br)c2)cs1", "Tm shift relative to glycine control": "10.6% (active)"}, {"smiles": "COc1cccc(NC(=O)c2cc(S(=O)(=O)N3CCc4ccccc43)cn2C)c1", "Tm shift relative to glycine control": "1.72%"}, {"smiles": "CC(C)CN(C(=O)CN1CCN(S(=O)(=O)c2ccccc2)CC1)c1c(N)n(CC(C)C)c(=O)[nH]c1=O", "Tm shift relative to glycine control": "-2.36%"}, {"smiles": "O=C(NC(Cc1c[nH]c2ccccc12)C(=O)O)/C(=C/c1ccco1)NC(=O)c1ccccc1", "note": "(stereo unspecified)", "Tm shift relative to glycine control": "5.13%"}, {"smiles": "Cc1cccc(C)c1NC(=O)CSc1nc2c([nH]1)c(=O)n(C)c(=O)n2C", "Tm shift relative to glycine control": "-0.47%"}]}]}
